We go through 26 molecules from PubChem BioAssay (NCATS).

The nature of assay [1]: qHTS for Inhibitors of Plasmodium falciparum (DD2) proliferation (AID 504314). Further: potency means the concentration at half of the fitted maximal effect. The method, boiled down: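 Normalization used 0.29 uM artemisinin as full inhibition and DMSO as baseline. Parasitized erythrocytes were exposed to compounds for 72 h (37C, 5% CO2), then lysed with saponin/Triton buffer containing SYBR Green I.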
A general note: In qHTS, concentration-response curves come from the screen itself.

Assay [2] can be described thus: qHTS for Inhibitors of Plasmodium falciparum (GB4) proliferation (AID 504315). Further: nearly all actives have a fitted effect of over 50% in size. Further: potency means the concentration at half of the fitted maximal effect. The method in brief:
(§1)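 Parasite growth measured as SYBR Green DNA fluorescence (ex 485, em 535 nm) after overnight lysis following 72 h culture at 37 °C, 0.3% parasitemia, 2.5% hematocrit. Values normalized against DMSO and 0.29 uM artemisinin controls, with plate-stack correction.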

A short description of assay [3]: qHTS for Inhibitors of Plasmodium falciparum (7G8) proliferation (AID 504316). Further: nearly all actives have a fitted effect of over 65% in size. Further: potency means the concentration at half of the fitted maximal effect. The method in brief:
as §1

Assay [4] is described as follows: qHTS for Inhibitors of Plasmodium falciparum (HB3) proliferation (AID 504318). Further: nearly all actives have a fitted effect of over 60% in size. Further: potency means the concentration at half of the fitted maximal effect. The method in brief:
as §1

Assay [5] can be described thus: qHTS for Inhibitors of Plasmodium falciparum (CP250) proliferation (AID 504320). Further: potency means the concentration at half of the fitted maximal effect. The method, boiled down: as §1
Assay [6] concerns the target Atrial natriuretic peptide receptor 1 (Homo sapiens) (UniProt P16066). The assay is described as follows: Natriuretic polypeptide receptor (hNpr1) antagonism - Pilot CMLD screen (AID 1347052; calls by dose curve;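 further: HEK293 cells with hNpr1 stimulated by hNppA peptide at 0.1 nM; cGMP level read as GloSensor luciferase luminescence after agonist stimulation; series mostly up to about 9.2 µM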).

Several values for one entry are separate records, joined by “and”; a condition that tells them apart may be missing. Equal entries are not always repeated. Records with an inconclusive call do not appear. A structure can be active in one record and inactive in another. Activity calls are given as the source filed them. Unless noted, the call rests on the fitted dose curve; in most records, active means well fitted curve in the direction sought with a large enough effect; inconclusive means small, poorly fitted or top-dose-only effect, or another doubt; inactive means no such curve, though single readings can be large; an effect the other way counts as inactive or inconclusive.

Atrial natriuretic peptide receptor 1 (Homo sapiens), sequence (P16066 whole entry, looked up): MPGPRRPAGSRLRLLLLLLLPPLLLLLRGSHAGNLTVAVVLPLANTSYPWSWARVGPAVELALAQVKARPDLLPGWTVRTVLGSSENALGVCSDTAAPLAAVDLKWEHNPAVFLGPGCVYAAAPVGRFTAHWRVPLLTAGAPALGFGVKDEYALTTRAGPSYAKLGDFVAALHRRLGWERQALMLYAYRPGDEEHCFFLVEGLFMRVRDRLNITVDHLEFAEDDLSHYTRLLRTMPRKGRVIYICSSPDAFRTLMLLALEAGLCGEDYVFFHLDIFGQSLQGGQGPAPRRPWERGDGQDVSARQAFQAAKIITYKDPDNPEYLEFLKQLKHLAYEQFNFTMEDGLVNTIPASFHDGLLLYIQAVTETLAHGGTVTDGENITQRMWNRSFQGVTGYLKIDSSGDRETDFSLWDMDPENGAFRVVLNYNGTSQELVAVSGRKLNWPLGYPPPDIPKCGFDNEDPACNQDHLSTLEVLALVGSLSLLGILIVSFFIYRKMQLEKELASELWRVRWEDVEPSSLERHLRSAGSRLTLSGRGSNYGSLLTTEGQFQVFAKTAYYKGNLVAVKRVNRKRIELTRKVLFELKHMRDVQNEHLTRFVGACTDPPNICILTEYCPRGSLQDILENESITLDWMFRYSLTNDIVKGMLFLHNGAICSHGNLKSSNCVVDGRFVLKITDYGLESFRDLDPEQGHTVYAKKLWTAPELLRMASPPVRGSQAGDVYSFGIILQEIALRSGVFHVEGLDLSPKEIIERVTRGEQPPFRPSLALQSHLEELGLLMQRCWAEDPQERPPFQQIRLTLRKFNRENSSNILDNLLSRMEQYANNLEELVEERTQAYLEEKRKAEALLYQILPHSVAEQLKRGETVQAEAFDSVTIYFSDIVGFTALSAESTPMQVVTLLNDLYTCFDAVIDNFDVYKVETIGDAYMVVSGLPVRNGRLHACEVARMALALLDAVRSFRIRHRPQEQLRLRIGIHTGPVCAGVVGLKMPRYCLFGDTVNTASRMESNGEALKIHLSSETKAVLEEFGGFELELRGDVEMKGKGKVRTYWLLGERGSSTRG

In the case of `CC12C=C(C=CC=Cc3ccco3)C(C)(C1)C(C=Cc1ccco1)CC2=O` (configuration not stated), the Potency entry in assay [1], in assay [2], in assay [3], in assay [4], in assay [5] and in assay [6] was “inactive” each time.

`COC(=O)N[C@@H](c1cccs1)C(C(C)=O)C(=O)OC` (some centres not stated): the Potency entry in assay [1], in assay [2], in assay [3], in assay [4], in assay [5] and in assay [6] was “inactive” each time.

On to `CC(C)(C)c1nc(-c2ccccc2)oc1Nc1ccc2ccccc2c1`, for which the Potency in assay [1] was 1690 nM (active); in assay [2], 1900 nM (active); in assay [3], 1510 nM (active); in assay [4] it was 2940 nM (active). For the same molecule, in assay [6], the Potency entry is “inactive”.

For `COC(=O)C1=C(C(=O)OC)[C@@H]2Nc3ccccc3[C@@]23C[C@@H](C(=O)OC)N(C(=O)COCc2ccccc2)C3=N1`, the Potency result in assay [1], in assay [2], in assay [3], in assay [4], in assay [5] and in assay [6] was “inactive” in each case.

In the case of `CCN1C(N(C)CCOC)=NC(c2cccc(F)c2)C(C(=O)OC)=C1C` (configuration not stated), the Potency entry in assay [1], in assay [2], in assay [3], in assay [4] and in assay [6] was “inactive” each time.

For the molecule `C=CCC(Nc1ccc(OC)cc1)C(=O)OCC` (configuration not stated), the Potency entry in assay [1], in assay [2], in assay [3], in assay [4], in assay [5] and in assay [6] was “inactive” each time.

Take `C[C@@H]1C=CCCO[C@]12C(=O)N(CC1CC1)c1ccccc12`: the Potency entry in assay [1], in assay [2], in assay [3], in assay [4] and in assay [6] was “inactive” in each case.

In the case of `C=CCOC(=O)C1=C(C)N(CC)C(=O)NC1c1ccccc1` (configuration not stated), the Potency entry in assay [1], in assay [2], in assay [3], in assay [4] and in assay [6] was “inactive” in each case.

For `COC(=O)N[C@@H](c1ccc(Br)cc1)C(C(=O)OC)C(=O)OC`, the Potency result in assay [1], in assay [2], in assay [3], in assay [4] and in assay [6] was “inactive” in each case.

As to `COc1cccc([C@H]2Oc3ccc(OC)cc3C(=NOCC[C@@H]3C=C[C@H](OC(C)=O)[C@@H](COC(C)=O)O3)[C@H]2O)c1`, the Potency entry in assay [1], in assay [2], in assay [3], in assay [4] and in assay [6] was “inactive” throughout.

For `CC(CCN1CCCCc2nc(C)c(C)cc21)=NO[C@H](C)c1cn([C@@H]2COC[C@@H]2O)nn1`, the Potency entry in assay [1], in assay [2], in assay [3], in assay [4] and in assay [6] was “inactive” in each case.

Regarding `COC(=O)CC=C[C@@H](C)[C@H](OC)c1ccccc1Br`, the Potency result in assay [1] was “inactive and 1.5 µM (active)”; in assay [2], “inactive and 1.51 µM (active)”; in assay [3], “inactive and 1.9 µM (active)”; in assay [4], “inactive and 1.9 µM (active)”; in assay [5] it was “inactive and 1.35 µM (active)”. The Potency result in assay [6] was “inactive”.

Take `CCOC(=O)OC[C@H]1O[C@H](C#Cc2ccc(F)cc2F)C=C[C@H]1OC(=O)OCC`: the Potency result in assay [1], in assay [2], in assay [3], in assay [4], in assay [5] and in assay [6] was “inactive” throughout.

For the molecule `CC(C)[C@@H](OCc1ccccc1)[C@H](C)C=NOC[C@@H](O)[C@H]1O[C@@H]2OC(C)(C)O[C@H]2[C@@H]1O`, the Potency result in assay [1], in assay [2], in assay [3], in assay [4] and in assay [6] was “inactive” throughout.

As for `COc1cc2c(cc1OC)[C@@H]1O[C@](CCCCN3C(=O)c4ccccc4C3=O)(C2)OC2=C1C(=O)CC(C)(C)C2`, the Potency in assay [1] is 753 nM (active); in assay [2], 757 nM (active); in assay [3], 301 nM (active); in assay [4], 478 nM (active). Moreover, the Potency entry in assay [6] was “inactive”.

Take `C[C@H]1[C@H](N=[N+]=[N-])[C@H](O)CCO[C@@H]1c1ccccc1`: the Potency entry in assay [1], in assay [2], in assay [3], in assay [4], in assay [5] and in assay [6] was “inactive” each time.

As for `COC(=O)C1=C(C(=O)OC)[C@@H]2N(C)c3ccccc3[C@@]23C[C@@H](C(=O)OC)N(C(=O)c2cccs2)C3=N1`, the Potency entry in assay [1], in assay [2], in assay [3], in assay [4], in assay [5] and in assay [6] was “inactive” in each case.

Consider `C#CCCCON=C1C[C@@H](O)[C@H](O)[C@H]2[C@@H]3C(=O)N(C[C@@H]4CCCO4)C(=O)[C@@H]3CC[C@H]12`, for which the Potency result in assay [1], in assay [2], in assay [3], in assay [4], in assay [5] and in assay [6] was “inactive” throughout.

For `COc1ccc2c(c1)C(=O)[C@@H](OC(=O)NS(=O)(=O)c1ccc(F)cc1)[C@H](c1ccc(OC)c(Br)c1)O2`, the Potency result in assay [1], in assay [2], in assay [3], in assay [4], in assay [5] and in assay [6] was “inactive” each time.

With `COC(=O)c1ccc(CN2C(=O)C3(CC(C)=C[C@@H](C)O3)c3c(Br)cccc32)cc1` (some centres not stated), the Potency entry in assay [1], in assay [2], in assay [3], in assay [4], in assay [5] and in assay [6] was “inactive” each time.

Regarding `COC1=C[C@H](C(=O)NCc2ccccc2)[C@H](C)[C@@H](c2ccccc2)CC1=O`, the Potency entry in assay [1], in assay [2], in assay [3], in assay [4], in assay [5] and in assay [6] was “inactive” in each case.

As for `COC(=O)N[C@@H](c1ccc2ccccc2c1)C(C(C)=O)C(=O)OC` (some centres not stated), the Potency result in assay [1], in assay [2], in assay [3], in assay [4], in assay [5] and in assay [6] was “inactive” in each case.

As for `COC(=O)C1=C(C(=O)OC)[C@@H]2Nc3ccccc3[C@@]23C[C@@H](C(=O)OC)N(C(=O)NC(C)(C)C)C3=N1`, the Potency entry in assay [1], in assay [2], in assay [3], in assay [4], in assay [5] and in assay [6] was “inactive” in each case.

As for `C[C@@H]1C(c2ccccc2)CC(=O)C(=O)C[C@@H]1C(=O)N1CCCC1` (some centres not stated), the Potency result in assay [1], in assay [2], in assay [3], in assay [4], in assay [5] and in assay [6] was “inactive” each time.

With `C=CCN1c2ccccc2[C@]23CCC(=O)N(CCOC)C2=NC(C(=O)OC)=C(C(=O)OC)[C@H]13`, the Potency result in assay [1], in assay [2], in assay [3], in assay [4], in assay [5] and in assay [6] was “inactive” throughout.

For the molecule `COC(=O)NC(CCc1ccccc1)C(C(C)=O)C(=O)OC` (configuration not stated), the Potency result in assay [1], in assay [2], in assay [3], in assay [4], in assay [5] and in assay [6] was “inactive” throughout.
